# Compounds without any hit were thinned out: in the full panel of roughly 83,000, 20% have a hit.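 A percent growth of 40 corresponds to 60% growth inhibition; 0 means no net growth; -100 means all cells died. Active threshold: below 10.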 A number with no mark means an inactive call. Calls of active or inactive are those of the source.
# Experiments:
# Assay in all cases: NCI-60 one-dose screen, 48 h (100 = growth as untreated, 0 = no growth, -100 = all killed)
# Conditions in all cases: 10 µM unless noted
# SK-MEL-2 melanoma = test system: SK-MEL-2 melanoma
# SN12C renal = test system: SN12C renal
# UO-31 renal = test system: UO-31 renal
# TK-10 renal = test system: TK-10 renal
# ACHN renal = test system: ACHN renal
# CAKI-1 renal = test system: CAKI-1 renal
# A498 renal = test system: A498 renal
# CCRF-CEM leukemia = test system: CCRF-CEM leukemia
# MOLT-4 leukemia = test system: MOLT-4 leukemia
SMILES,growth (SK-MEL-2 melanoma),growth (SN12C renal),growth (UO-31 renal),growth (TK-10 renal),growth (ACHN renal),growth (CAKI-1 renal),growth (A498 renal),growth (CCRF-CEM leukemia),growth (MOLT-4 leukemia)
CCCCNC(=O)NS(=O)(=O)c1ccc(N2N=C(c3ccc(C)cc3C)CC2c2ccc(OC)cc2)cc1 (stereo not drawn),81.3%,75%,59.7%,88.7%,64%,70.8%,52.9%,54.3%,52.3%
COc1ccc2c(c1)C(=O)/C(=C/c1ccc(O)cc1)O2,81.2%,76.8%,-97.4% (active),75.1%,96.4%,71.8%,94.8%,104%,62.8%
COc1ccc(C2CC(c3cccs3)=NN2c2ccc(S(=O)(=O)NC(=O)NCc3cccc(OC)c3)cc2)cc1 (stereo not drawn),57.6%,112%,87.2%,96%,93.2%,94.7%,102%,88.1%,94.7%
Cc1sc(N=Nc2ccc(N(C)C)cc2)[n+]([O-])c1C,114%,96.7%,82.4%,104%,104%,110%,88.1%,104%,103%
COC1=CC(c2ccc[nH]2)=N/C1=C\c1[nH]c(C)c(CCCn2cc(CCCCCCCCC[C@@H]3Cc4cc(O)ccc4C4CC[C@]5(C)[C@@H](O)CC[C@H]5C43)nn2)c1C (stereo partly drawn),69.7%,62.4%,49.8%,109%,40.8%,71%,62.1%,28.1%,67.1%
CC(=O)OCC1OC(OCC2OC(OC(C)=O)C(OC(C)=O)C(OC(C)=O)C2OC(C)=O)C(OC(C)=O)C(OC(C)=O)C1OC(C)=O (stereo not drawn),107%,95.1%,95.4%,106%,94.7%,94.7%,87%,99.6%,104%
COc1cc(C2C=C(C)N=C3SC=C(C)N32)cc(OC)c1OC (stereo not drawn),-39.5% (active),-8.33% (active),-87.2% (active),-22.5% (active),-75% (active),-49.9% (active),-27.6% (active),-17.9% (active),-2.68% (active)
CC1=CNNc2c3ncnc-3ncn21,111%,105%,90.6%,105%,99.8%,102%,95.7%,96.1%,91.9%
Cc1cccc(NC(=O)c2sc3nc4c(cc3c2N)CCCC4)c1,54.9%,51.8%,54.2%,70.7%,48.9%,40.8%,44.3%,19.4%,33.6%
CCn1cc(C(=O)O)c(=O)c2cc(F)c(N3CCN(S(=O)(=O)c4ccc(Cl)cc4Cl)CC3)cc21,-18.1% (active),10.3%,-13.4% (active),12.4%,-54.6% (active),4.75% (active),-0.0481% (active),2.78% (active),1.8% (active)
CC/C(=C(\c1ccc(O)cc1)c1ccc(OCCN(C)CCN(C)C(=O)CCC(=O)c2c(C)[nH]c(/C=C3\N=C(c4ccc[nH]4)C=C3OC)c2C)cc1)c1ccccc1,96.8%,91.8%,46.9%,117%,95.5%,71.4%,65.2%,40.8%,71.7%
O=C(CN1CCN(c2cc3c(cc2F)c(=O)c(C(=O)O)cn3C2CC2)CC1)Nc1ccc(C(=O)/C=C/c2ccc(Cl)cc2)cc1,113%,94.2%,94.6%,111%,107%,102%,102%,99.5%,110%
Clc1nc(-c2cccnc2)nc2sc3c(c12)CCCCCC3,105%,99.6%,101%,103%,105%,93.8%,94.1%,83.4%,90%
COc1ccc(-n2c(C)cc(-c3ccccc3)c2C)cc1,40%,50.5%,52.3%,57.3%,62.5%,29.3%,35.2%,29.4%,17.8%
CCCCCCCCCCn1cc[n+](C)c1,13.1%,19.4%,65.7%,-1.53% (active),45%,28.8%,12.4%,111%,78.6%
COc1cc(-c2cc(/C=C3\CCCCC3=O)[nH]n2)cc(OC)c1OC,94.7%,93.8%,80.8%,112%,98.7%,91.2%,95.2%,69.5%,82%
CN1CCN(c2ccc3cc(-c4nc5ccccc5[nH]4)c(=O)oc3c2)CC1,105%,93.7%,65.5%,119%,89.3%,84.8%,86.3%,73.6%,88.4%
COc1cc(/C=C/C(=O)c2ccc(NC(=O)CN3CCN(c4cc5c(cc4F)c(=O)c(C(=O)O)cn5C4CC4)CC3)cc2)cc(OC)c1OC,30%,10.3%,2.96% (active),19.1%,10.8%,57.2%,-43.8% (active),-13.7% (active),-1.1% (active)
CCNC(=O)C1CCCN1C(=O)C(CCCN=C(N)N)NC(=O)C(CC(C)C)NC(=O)C(CC(C)C)NC(=O)C(Cc1ccc(O)cc1)NC(=O)C(CO)NC(=O)C(Cc1c[nH]c2ccccc12)NC(=O)C(Cc1cnc[nH]1)NC(=O)C1CCC(=O)N1 (stereo not drawn),102%,112%,93.7%,110%,97%,84.9%,98%,54.5%,86.5%
COc1cc(Cn2c(SCC(=O)Nc3cc(OC)c(OC)c(OC)c3)nc3ccccc3c2=O)cc(OC)c1OC,75.1%,82%,80.4%,67.9%,33.4%,95.5%,62.4%,101%,89.4%
COc1ccc(/C=C/c2nc(N3CCOCC3)c3cc(F)c(F)cc3n2)cc1OC,43.3%,33.4%,20.1%,28.8%,33.1%,28.1%,45.5%,35.8%,6.52% (active)
O=c1oc2cc(OS(=O)(=O)c3ccc(F)cc3)ccc2c2c1CCCCC2,72%,70.1%,50.2%,89.6%,84.9%,86.7%,83.4%,36%,63.8%
COc1ccc(/C=C2\C(=O)N(C(=O)c3csc(NC(C)=O)n3)N=C2C)cc1,94.8%,106%,81.9%,102%,107%,99%,121%,99%,86.9%
COc1cc(Cn2c(SCC(=O)Nc3ccc(Cl)cc3)nc3ccccc3c2=O)cc(OC)c1OC,81%,71.2%,17.7%,67.8%,18.9%,71.1%,41.4%,83.1%,46.4%
COc1cc(Cn2c(SCCC(=O)Nc3ccc(F)cc3)nc3ccccc3c2=O)cc(OC)c1OC,81.3%,82.9%,53.7%,101%,81.9%,74%,63.3%,86.8%,49%
NC(=S)NN=C1CCCCC1,107%,85.2%,79.8%,100%,103%,103%,87%,39.6%,68.8%
Cc1cc(-c2ccccc2)c(C)n1Cc1ccc(Cl)cc1,31.2%,49.3%,50.5%,76.6%,54.8%,21.5%,23.8%,43.5%,17.1%

# Reference: PubChem BioAssay (NCI)
